Test [1] has as its system Plasmodium falciparum Sir2 (PF13_0152, Sir2A). Kind of test: Plasmodium falciparum Sir2A binding compounds – biochemical, small-molecule microarray, 635 nm fluorescence, primary screen (AID 1098).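 Note: score merges spot fluorescence intensity with its signal-to-noise ratio.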 The note with it: fluorescence 635 nm, higher = more signal.
Test [2] is described as follows: probe aDKK1 binding to arrayed compounds – biochemical, biotinylated probe, 635/667 nm fluorescence, primary screen (AID 1099).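 Note: score merges 667nm spot fluorescence with signal to noise across triplicate slides; reference of the scale not given here.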 The note with it: small-molecule microarray, higher = more signal.
A short description of test [3]: probe aCHRDL2 binding to arrayed compounds – biochemical, biotinylated probe, 635/667 nm fluorescence, primary screen (AID 1100). The note with it: small-molecule microarray, higher = more signal.
Test [4] is described as follows: change in splice reporter luminescence, either direction, cell-based, HEK293, spliceosome inhibition project, primary screen (AID 1101).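 Note: HEK293 cells carrying a splicing-competent luciferase reporter gene; test concentration not given here.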 The note with it: HEK293 splicing luciferase reporter, 24 h, higher = more signal, called active from +8 up or from −8 down. Background: Reporter assays use an easily measured gene product as a stand-in for the process of interest.

Test [5] has as its target Fibroblast growth factor 10 (Homo sapiens) (UniProt O15520). Kind of test: compounds binding fibroblast growth factor 10 – biochemical, small-molecule microarray, 635 nm fluorescence, primary screen (AID 1102). The note with it: FGF10 binding, fluorescence 635 nm, higher = more signal.
Test [6] has as its system glycogen synthase kinase-3 (GSK3A per assay name; protocol says GSK3B). Kind of test: compounds binding glycogen synthase kinase-3 – biochemical, small-molecule microarray, 635 nm fluorescence, GSK3A, primary screen (AID 1103). Note: the record names both GSK3A and GSK3B. The note with it: fluorescence 635 nm, higher = more signal.
Test [7] deals with Epidermal growth factor receptor (Homo sapiens) (UniProt P00533). The test is described as follows: compounds binding epidermal growth factor receptor – biochemical, small-molecule microarray, 635 nm fluorescence, primary screen (AID 1104).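 Note: score merges 667 nm emission intensity with spot signal to noise over triplicate slides.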 The note with it: EGFR binding, higher = more signal.
Epidermal growth factor receptor (Homo sapiens), sequence (P00533 whole entry, looked up): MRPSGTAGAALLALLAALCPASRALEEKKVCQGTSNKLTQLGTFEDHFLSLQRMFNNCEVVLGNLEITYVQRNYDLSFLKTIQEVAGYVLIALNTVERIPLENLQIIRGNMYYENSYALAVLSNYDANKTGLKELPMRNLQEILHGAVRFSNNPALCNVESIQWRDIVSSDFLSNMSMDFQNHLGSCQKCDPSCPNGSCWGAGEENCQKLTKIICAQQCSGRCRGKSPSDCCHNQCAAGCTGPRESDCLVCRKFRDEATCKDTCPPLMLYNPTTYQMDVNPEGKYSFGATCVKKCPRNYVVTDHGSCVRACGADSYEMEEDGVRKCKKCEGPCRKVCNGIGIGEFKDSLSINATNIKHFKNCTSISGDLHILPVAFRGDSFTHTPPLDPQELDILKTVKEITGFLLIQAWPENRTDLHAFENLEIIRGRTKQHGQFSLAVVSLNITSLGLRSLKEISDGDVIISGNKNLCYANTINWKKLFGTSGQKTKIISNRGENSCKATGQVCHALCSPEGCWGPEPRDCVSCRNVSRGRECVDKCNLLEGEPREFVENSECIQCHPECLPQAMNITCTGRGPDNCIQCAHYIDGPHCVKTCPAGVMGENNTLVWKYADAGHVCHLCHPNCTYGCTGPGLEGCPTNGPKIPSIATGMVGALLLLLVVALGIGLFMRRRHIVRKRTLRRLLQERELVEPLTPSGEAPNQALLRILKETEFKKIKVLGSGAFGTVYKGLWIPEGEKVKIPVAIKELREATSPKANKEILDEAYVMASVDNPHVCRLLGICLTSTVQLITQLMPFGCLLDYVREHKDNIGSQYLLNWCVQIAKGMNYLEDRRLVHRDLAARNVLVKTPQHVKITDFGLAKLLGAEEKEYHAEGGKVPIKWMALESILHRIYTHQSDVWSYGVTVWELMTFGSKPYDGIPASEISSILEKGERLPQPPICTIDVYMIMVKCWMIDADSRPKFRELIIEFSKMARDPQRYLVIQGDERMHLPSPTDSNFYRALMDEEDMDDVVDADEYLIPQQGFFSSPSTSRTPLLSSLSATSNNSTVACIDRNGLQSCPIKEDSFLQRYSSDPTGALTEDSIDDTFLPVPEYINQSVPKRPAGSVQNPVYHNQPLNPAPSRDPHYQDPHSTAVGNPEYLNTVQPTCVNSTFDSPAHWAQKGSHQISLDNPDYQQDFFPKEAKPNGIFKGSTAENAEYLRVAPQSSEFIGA
Test [8] concerns the target Follistatin-related protein 3 (Homo sapiens) (UniProt O95633). The test is described as follows: compounds binding follistatin-related protein 3 – biochemical, small-molecule microarray, 635 nm fluorescence, primary screen (AID 1105).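 Note: score merges emission near 667 nm and signal to noise per printed spot across three slides.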 The note with it: FSTL3 binding, higher = more signal.
Test [9] has as its target Dickkopf-related protein 1 (Homo sapiens) (UniProt O94907). The test is described as follows: small molecules binding DKK1 protein – biochemical, small-molecule microarray, 635 nm fluorescence scan, primary screen (AID 1106).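 Note: score merges emission near 667 nm with signal to noise over three replicate slides.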 The note with it: higher = more signal.
For test [10], the system named is Inhibin beta A chain (activin A). The test is described as follows: small molecules binding activin A – biochemical, small-molecule microarray, 635 nm fluorescence scan, primary screen (AID 1107).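 Note: mouse activin A protein probed at 4.33 µg/mL on printed slides; score merges bound-protein fluorescence near 667 nm with spot signal-to-noise.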 The note with it: INHBA, higher = more signal.

SMILES strings stand for the structures. Active and inactive are the calls of the source.

Fibroblast growth factor 10 (Homo sapiens), sequence (O15520 whole entry, looked up): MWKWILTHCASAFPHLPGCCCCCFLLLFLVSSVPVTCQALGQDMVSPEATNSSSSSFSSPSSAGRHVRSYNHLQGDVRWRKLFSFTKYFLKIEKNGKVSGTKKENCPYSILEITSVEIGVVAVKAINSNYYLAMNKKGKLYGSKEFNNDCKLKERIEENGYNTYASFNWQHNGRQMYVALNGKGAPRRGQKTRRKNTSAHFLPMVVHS
Follistatin-related protein 3 (Homo sapiens), sequence (O95633 whole entry, looked up): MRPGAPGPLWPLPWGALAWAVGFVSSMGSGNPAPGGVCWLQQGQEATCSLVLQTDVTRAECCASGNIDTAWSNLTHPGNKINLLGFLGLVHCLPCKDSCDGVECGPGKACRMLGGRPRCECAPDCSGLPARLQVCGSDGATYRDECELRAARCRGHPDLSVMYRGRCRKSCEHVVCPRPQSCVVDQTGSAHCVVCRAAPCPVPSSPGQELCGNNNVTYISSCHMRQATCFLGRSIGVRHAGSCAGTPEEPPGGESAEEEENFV
Dickkopf-related protein 1 (Homo sapiens), sequence (O94907 whole entry, looked up): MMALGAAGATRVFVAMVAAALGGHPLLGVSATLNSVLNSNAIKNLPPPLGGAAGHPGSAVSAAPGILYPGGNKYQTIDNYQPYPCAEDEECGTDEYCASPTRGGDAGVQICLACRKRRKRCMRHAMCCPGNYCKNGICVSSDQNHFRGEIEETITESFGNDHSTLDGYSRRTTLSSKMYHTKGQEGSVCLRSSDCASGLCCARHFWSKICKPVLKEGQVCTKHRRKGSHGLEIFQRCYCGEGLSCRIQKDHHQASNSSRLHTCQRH

As for `C=C(CCCC)/C(=C/C[C@@H](OC(C)=O)c1ccc(CO)o1)c1cc(C(=O)OC)ccc1OC`, the composite z-score in test [1] is 0.416; in test [2], -0.198; in [3] it was -0.549; in [5] it was 1.19; in test [6] it was 1.13; in test [7] it was 0.0789. In addition, the composite z-score in [8] turned out to be 1.4; in [9] it was 0.543; in [10], 0.207. For the same compound, in test [4], the z-score is 1.32 (inactive).
In the case of `COc1ccc([Si](C)(C)[C@H]2[C@H](CCn3cc([C@H](O)c4ccccc4)nn3)O[C@@]3(C(=O)N(Cc4cccc(N5C(=O)c6cccc7cccc5c67)c4)c4ccccc43)[C@@H]2C)cc1`, the composite z-score in [1] was 0.661; in [2], -0.0526; in [3], 0.837; in test [5], -0.718; in test [6], -1.22; in test [7] it was -1.04. Besides, the composite z-score in test [8] was -1.4; in test [9] it was -1.66; in [10] it was -0.456. Moreover, in test [4], the z-score is -0.762 (inactive).
Consider `CC(C)C[C@@H]1NC(=O)[C@H]2C[C@@H](C(=O)NCCCCCC[N+](C)(C)C)[C@@H](c3cccc(OCCO)c3)N2C1=O`, for which the composite z-score in [1] was 1.14; in [2] it was -0.231; in [3] it was -0.0365; in test [5], 0.293; in test [6], 0.661; in [7] it was 0.109. The composite z-score was 0.504 in test [8], 0.438 in test [9] and 0.682 in [10]. The z-score in test [4] was -0.713 (inactive).
As for `NC(=O)NCC#Cc1ccc2c(c1)[C@]1(C(=O)N2)[C@H](C(=O)Nc2nc3ccccc3s2)[C@H]2C(=O)O[C@H](c3ccccc3)[C@H](c3ccccc3)N2[C@@H]1c1ccc(O)cc1`, the composite z-score in [1] came to 0.726; in test [2], 0.636; in test [3], 0.212; in test [5], 1; in test [6], 0.163; in test [7] it was 0.278. Moreover, the composite z-score worked out at 0.53 in test [8], 0.246 in [9] and 0.744 in test [10]. Also, the z-score in test [4] is 0.232 (inactive).
In the case of `C=CCOC(=O)[C@H]1[C@@H]2C(=O)O[C@@H](c3ccccc3)[C@@H](c3ccccc3)N2[C@@H](c2ccc(OCCOC(=O)[C@H]3C[C@H]4C(=O)N[C@@H](Cc5ccccc5)C(=O)N4[C@H]3c3ccc(O)cc3)cc2)[C@]12C(=O)Nc1ccc(I)cc12`, the composite z-score in test [1] was 1.34; in test [2], -0.188; in [3] it was -0.485; in [5] it was 1.26; in test [6] it was 0.98; in [7], 0.625. Further, the values for the composite z-score in [8], in test [9] and in test [10] were 1.46, 1.27 and 0.0385, respectively. Further, the z-score in test [4] was 0.354 (inactive).
Regarding `COC(=O)C1(Cc2ccccc2)C=C2C(=C(c3ccccc3)C(=O)C2C)CN1` (stereo not given), the composite z-score in [1] was -0.208; in test [2] it was 1.88; in [3] it was 1.39; in test [5], 1.03; in [6] it was -0.731; in [7], -0.544. The composite z-score was -0.147 in [8], -0.89 in test [9] and 1.69 in test [10]. Also, the z-score in test [4] is 0.388 (inactive).
Regarding `CCOC(=O)[C@H]1C/C=C/C[C@H](C(=O)OCC)C(=O)O[C@H]2[C@@H](OC)O[C@H](CO)[C@@H](OC(=O)Nc3ccc(OC)cc3)[C@@H]2OC1=O`, the composite z-score in test [1] was 0.692; in [2], 0.481; in test [3] it was 0.564; in test [5], 1; in [6], 1.03; in test [7], 0.368. Moreover, the composite z-score in test [8] came to 1.29; in test [9] it was 0.46; in [10] it was 0.467. In addition, the z-score in [4] is 0.0675 (inactive).
For `COc1ccc([Si](C)(C)[C@H]2[C@H](CCO)O[C@@]3(C(=O)N(Cc4cccc(N5CCCCC5=O)c4)c4ccccc43)[C@@H]2C)cc1`, the composite z-score in test [1] came out at 1.08; in [2] it was 0.176; in [3] it was 0.0883; in [5], 0.748; in test [6] it was 0.845; in test [7], 0.525. The composite z-score in test [8] worked out at 1.16; in test [9], 0.82; in test [10] it was 0.861. Besides, the z-score in [4] was -2.37 (inactive).
In the case of `CCOC(=O)C[C@H]1[C@H](OC(=O)c2ccc(-c3ccccc3)cc2)[C@@H](NC(=O)c2ccc3ccccc3c2)c2cc(OCCCO)ccc2N1C(=O)c1ccc2ccccc2n1`, the composite z-score in test [1] was 0.33; in [2], -0.0069; in test [3], 0.221; in test [5], 0.577; in test [6], 0.439; in [7] it was 0.098. Further, the composite z-score in test [8] was 0.458; in [9], 0.426; in [10], 0.31. Moreover, the z-score in test [4] was -0.634 (inactive).
In the case of `COCCOC(=O)N1C(=O)[C@@]2(c3cc(C#CC4(O)CCCCCC4)ccc31)[C@H](C(N)=O)[C@H]1C(=O)O[C@H](c3ccccc3)[C@H](c3ccccc3)N1[C@@H]2c1ccc(O)cc1`, the composite z-score in test [1] is 1.16; in [2], -0.116; in test [3], -0.0074; in test [5], 1.09; in test [6] it was 1.01; in test [7] it was 0.406. The composite z-score worked out at 1.28 in test [8], 0.489 in test [9] and 0.496 in [10]. For the same compound, the z-score in [4] was -0.538 (inactive).
For `CC(C)(C)OC(=O)CC[C@]1(C(=O)N2CCOCC2)N=C(c2ccc(OCCCO)cc2)O[C@H]1c1ccccc1`, the composite z-score was 1.65 in test [1]; 0.126 in test [2]; 0.417 in test [3]; 1.05 in test [5]; 0.488 in test [6]; -0.433 in test [7]. The composite z-score in [8] is 0.0033; in test [9], -0.158; in [10] it was 0.456. Besides, in [4], the z-score was 0.12 (inactive).
Turning to `C=CCN1Cc2ccccc2C[C@@]2(N=C(c3ccc(OCCCO)cc3)O[C@H]2c2ccccc2)C1=O`, the composite z-score in test [1] came out at 0.907; in [2], 0.189; in [3], 0.512; in [5], 1.17; in test [6] it was 1.26; in [7], 0.147. Moreover, the values for the composite z-score in test [8], in test [9] and in test [10] were 0.363, 0.0968 and 1.03, respectively. In test [4], the z-score was 6.55 (inactive).
For `CO[C@H]1O[C@H](CO)[C@@H](OC(=O)c2ccc(Br)cc2)[C@@H]2OC(=O)[C@@H](Cc3ccc4ccccc4c3)C/C=C/C[C@H](Cc3ccc4ccccc4c3)C(=O)O[C@@H]12`, the composite z-score in test [1] is 0.995; in [2], 0.463; in test [3] it was 0.769; in test [5], 0.429; in [6] it was 0.548; in [7], -0.567. Also, the composite z-score is 0.323 in [8], -0.54 in test [9] and 0.588 in test [10]. Moreover, the z-score in [4] is -0.83 (inactive).
Turning to `COCCOC(=O)N1C(=O)[C@@]2(c3cc(C#CCNC(N)=O)ccc31)[C@H](C(=O)N1CCCCCCC1)[C@H]1C(=O)O[C@H](c3ccccc3)[C@H](c3ccccc3)N1[C@@H]2c1ccc(O)cc1`, the composite z-score in test [1] is 1.25; in test [2], -0.124; in test [3], 0.526; in test [5] it was 0.527; in test [6] it was 1; in test [7] it was 0.734. Also, the results for the composite z-score in test [8], in test [9] and in test [10] were 1.28, 0.751 and 1.27, respectively. Besides, in [4], the z-score is 0.392 (inactive).
Turning to `NCCCCCCNC(=O)[C@H]1C[C@H]2C(=O)N[C@@H](Cc3ccccc3)C(=O)N2[C@H]1c1ccc(O)cc1`, the composite z-score in test [1] is 1.3; in [2], 0.21; in test [3], 0.456; in test [5], -0.0657; in [6], 0.481; in test [7], 0.92. In addition, the composite z-score in test [8] was 0.533; in [9], 0.232; in [10], 1.1. Besides, the z-score in test [4] is -1.23 (inactive).
